MEKK2mut PB1 HTS: MEK5 binding signal on mutant MEKK2 PB1, primary screen, biochemical, multiplex bead flow cytometry, Alexa488-MEK5 | percent response, % at 10 µM | Alexa488-MEK5 binding to MEKK2 mutant | 290,000 compounds, 0.35% hits; in the data active = percent response above about 24%, passing the limit was not always enough
NTR1 agonist: agonists of human NTR1, primary screen, imaging, U2OS cells, beta-arrestin-GFP, high content; 330,000 compounds, 0.17% hits; NTR1-U2OS beta-arrestin-GFP spot imaging, agonist mode; activation, % at 20 µM;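 active = activation at or above 40% of the spot to cytoplasm intensity ratio, with at least 20 cells analyzed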
MEKK2 WT-MEK5: modulators of MEK5 binding to wildtype MEKK2, primary screen, biochemical, multiplex bead flow cytometry, Alexa488-MEK5; Alexa488-MEK5 binding to MEKK2 WT; actives lie on both sides; binding response (% of control), % at 10 µM; 290,000 compounds, 1.1% hits; AID 1531, 2009; in the data active = binding response below about 67% or above about 130%
ANO1 activ: TMEM16A chloride channel activators or potentiators, primary screen, cell-based, HTS | B-score at 10 µM | Anoctamin-1 (Mus musculus), Q8BHY3 | HEK293 TMEM16A/YFP-H148Q/I152L, iodide quench fluorescence; active compounds read low | 340,000 compounds, 0.3% hits | AID 623877, 2012;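 active = fluorescence-ratio B-score plate-corrected deviation score at least 3 library SD below zero, with starting fluorescence score within 5 deviations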;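 also: channel opened by trigger with iodide after compound preincubation; score built on the fluorescence ratio of max minus min over baseline; more negative score means more quench and so TMEM16A activation or potentiation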
MEKK3 PB1 HTS: modulators of MEKK3-MEK5 PB1 binding, primary screen, biochemical, wildtype MEKK3, multiplex bead flow cytometry, Alexa488-MEK5 | Mitogen-activated protein kinase kinase kinase 3 (Homo sapiens), Q99759 | bead-based flow cytometry, Alexa488-MEK5 binding to MEKK3; actives lie on both sides; 0 = blocked by unlabeled MEK5, 100 = vehicle | binding response (% of control), % at 10 µM | 290,000 compounds, 1.4% hits;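 active = binding response more than 3 SD above or below the average of its plate-row segment, actives on both sides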;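 also: Alexa488 bead fluorescence after subtracting the streptavidin-only scavenger bead signal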
Target sequence (Q99759 whole entry, looked up): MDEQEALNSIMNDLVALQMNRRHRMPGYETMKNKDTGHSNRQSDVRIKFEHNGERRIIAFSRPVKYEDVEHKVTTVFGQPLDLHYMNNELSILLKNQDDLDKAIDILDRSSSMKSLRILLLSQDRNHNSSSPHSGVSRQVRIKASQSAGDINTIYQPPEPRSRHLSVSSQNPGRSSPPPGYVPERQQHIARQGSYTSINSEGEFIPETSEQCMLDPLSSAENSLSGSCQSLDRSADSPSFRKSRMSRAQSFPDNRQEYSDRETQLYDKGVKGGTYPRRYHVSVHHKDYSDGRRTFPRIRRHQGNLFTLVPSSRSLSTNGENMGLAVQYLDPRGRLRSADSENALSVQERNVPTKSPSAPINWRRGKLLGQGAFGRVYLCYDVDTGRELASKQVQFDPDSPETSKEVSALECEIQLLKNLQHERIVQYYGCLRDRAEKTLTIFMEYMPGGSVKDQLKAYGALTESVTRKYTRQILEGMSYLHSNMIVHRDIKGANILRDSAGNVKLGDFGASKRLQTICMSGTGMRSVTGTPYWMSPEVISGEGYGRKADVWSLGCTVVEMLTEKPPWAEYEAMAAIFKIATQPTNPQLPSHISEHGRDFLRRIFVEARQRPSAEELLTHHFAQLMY
ANO1 block: TMEM16A chloride channel inhibitors, primary screen, cell-based, HTS; AID 588511, 2011; 310,000 compounds, 1.2% hits; Anoctamin-1 (Mus musculus), Q8BHY3; normalized B-score (activity score, 25-100; higher = stronger inhibition) at 10 µM; HEK293 TMEM16A/YFP iodide influx fluorescence, ionomycin;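 active = ratio plate-corrected score three or more library SD toward inhibition, starting fluorescence score within five deviations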;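 also: score derived from kinetic fluorescence span divided by baseline fluorescence per well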
MEKK2wt confirm: modulators of MEK5 binding to wildtype MEKK2, confirmation, biochemical, single concentration, multiplex bead flow cytometry; shares compounds with MEKK3 PB1 HTS; Alexa488-MEK5 binding to MEKK2 WT; actives lie on both sides; binding response (% of control), % at 10 µM; 5,900 compounds, 2.4% hits; AID 1892, 2009; in the data active = binding response below about 16% or above about 210%; inactive = in between
MEKK2mut confirm: mutant MEKK2 PB1-MEK5 binding signal retest – biochemical, single concentration, multiplex bead flow cytometry, confirmation; shares compounds with MEKK3 PB1 HTS; Alexa488-MEK5 binding to MEKK2 mutant; percent response, % at 10 µM; 5,900 compounds, 2% hits; AID 1893, 2009; in the data active = percent response mostly above about 71%, no sharp cut-off; inactive = mostly below about 38%;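 also: higher means compound restores mutant binding toward wildtype level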
MEKK3 confirm: MEKK3 wild-type PB1 binding to MEK5, inhibitors, confirmation, biochemical, bead multiplex flow cytometry, single concentration, wildtype; Alexa488-MEK5 binding to MEKK3; active compounds read low; AID 1894, 2009; binding response (% of control), % at 10 µM; 5,900 compounds, 1.8% hits; shares compounds with MEKK3 PB1 HTS;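 active = binding response below 72% of control, or above a set upper limit, though filed actives all read lower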;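 also: lower values mean stronger disruption of MEK5 binding to MEKK3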
A number is an active result; 0 = inactive; - = not tested or not shown; + = active, no number; [ ] = another dose, or the depositor's remark. An excerpt weighted towards active compounds, which were near 3.4% of everything screened.

SMILES | MEKK2mut PB1 HTS | NTR1 agonist | MEKK2 WT-MEK5 | ANO1 activ | MEKK3 PB1 HTS | ANO1 block | MEKK2wt confirm | MEKK2mut confirm | MEKK3 confirm
Cc1[nH]nc2c1C1(CCC3(CC1)OCCO3)C(C#N)=C(N)O2 | 0 | 0 | -3.0[inhibitor] | 0 | 1.0[inhibitor] | 0 | 0 | 0 | 0
N=C(N)SCc1cn(-c2ccccc2)nc1-c1ccc(Br)cc1 | 107 | - | 256 | 0 | 0 | - | 265 | 105 | 0
O=C1COc2ccc(C(=O)CSc3nnc(Cc4cccs4)n3-c3ccc(Cl)cc3)cc2N1 | 0 | 0 | 0 | 0 | 55[inhibitor] | 0 | 0 | 0 | 0
CC(Cc1ccccc1)NC(=O)/C=C/c1ccc([N+](=O)[O-])cc1 (centres undefined) | 0 | 0 | 0 | 0 | 150 | 0 | 0 | 0 | 0
COc1ccc(-c2nc3c(c(=O)c4ccccc4n3C)c(=O)n2Cc2ccccc2)cc1 | 0 | 0 | 0 | 0 | 149 | 0 | 0 | 0 | 0
COc1ccccc1NS(=O)(=O)c1cccc(C(=O)NCC(c2cccs2)N(C)C)c1 (centres undefined) | - | - | - | 0 | - | - | - | - | -
CC1C2NC(=O)N(Cc3ccccc3)C1(C)Oc1ccccc12 (centres undefined) | 0 | 0 | 0 | 0 | 0 | 0 | - | - | -
CC1CCN(Cc2c(C#N)c3ccccc3n2C)CC1 | 0 | 0 | 0 | 0 | 0 | 0 | - | - | -
S=C(Nc1ccc(Cl)cc1Cl)NC1CCN(Cc2ccccc2)CC1 | 53 | 0 | 0 | 0 | 0 | 0 | 0 | 0 | 0
COC(=O)CCC(=O)N1CCCC(N2CCN(c3cccc(C(F)(F)F)c3)CC2)C1 (centres undefined) | 0 | 0 | 19[inhibitor] | 0 | 37[inhibitor] | 0 | 0 | 0 | 0
Cc1ccc(NS(=O)(=O)c2cc([N+](=O)[O-])ccc2NNC(=S)Nc2cccc(Cl)c2)c(C)c1 | 0 | - | 0 | 0 | 136 | 100 | 0 | 0 | 0
COc1ccc(S(=O)(=O)N(C)c2nc3ccccc3n3c(CC(C)C)nnc23)cc1 | 0 | 0 | 0 | 0 | 0 | 0 | - | - | -
Cc1ccccc1OCC(=O)Nc1ccc(S(=O)(=O)N2CCCC2)cc1 | - | 0 | - | 0 | - | 0 | - | - | -
CC(=O)Nc1ccc(OC(=O)c2c(-c3ccccc3Cl)noc2C)cc1 | 0 | 0 | 0 | 0 | 144 | 0 | 0 | 0 | 0
CCC(C)NCC(=O)Nc1ccc(-c2nc3cc(NC(=O)CNC(C)CC)ccc3o2)cc1 (centres undefined) | 34 | 0 | 160 | 0 | 0 | 0 | 0 | 0 | 0
CCN(CCn1cccn1)C(=O)CCc1nnc(CCCc2ccccc2)o1 | + | 0 | 151 | 0 | 131 | 0 | 0 | 0 | 0
CN1CCN(c2cc3c(c4c2[nH]c2ccccc24)C(=O)CC(C)(C)C3)CC1 | 36 | 0 | 159 | 0 | 0 | 0 | 0 | 0 | 0
O=C(CCCC(=O)N(CC(=O)NC1CCCCC1)c1cccc(F)c1)Nc1ccccn1 | 0 | 0 | 0 | 0 | 0 | 0 | - | - | -
Cc1cc(C)cc(OCC(=O)N2N=C(c3cccnc3)CC2(O)C(F)(F)F)c1 (centres undefined) | 0 | 0 | 0 | 0 | 0 | 0 | - | - | -
O=C(O)C(NC(=O)c1ccccc1)=C(Cl)Cl | 0 | 0 | 0 | 0 | 0 | 0 | - | - | -
O=c1c2ccccc2nc(SCc2ccc([N+](=O)[O-])cc2)n1-c1ccccc1 | 0 | 0 | 0 | 0 | 0 | 0 | - | - | -
Cc1ccc(P(=O)(CSC(=N)N)c2ccc(C)cc2)cc1 | 0 | 0 | 0 | 0 | 133.0 | 0 | 0 | 0 | 0
Cn1c(-c2ccc(C=O)s2)nc2c3ccccc3c3ccccc3c21 | 0 | 0 | 63.0[inhibitor] | 0 | 0 | 0 | 0 | 0 | 0
CC(C)Cn1c(NCCO)nc2ccccc21 | 0 | 0 | 0 | 0 | 61[inhibitor] | 0 | 0 | 0 | 0
COc1cccc(NC(=O)CCN2CCOCC2)c1 | 0 | 0 | 0 | 0 | 0 | 0 | - | - | -
SMILES | MEKK2mut PB1 HTS | NTR1 agonist | MEKK2 WT-MEK5 | ANO1 activ | MEKK3 PB1 HTS | ANO1 block | MEKK2wt confirm | MEKK2mut confirm | MEKK3 confirm
C=CCn1cnnc1SCC(=O)Nc1cccnc1Cl | - | 0 | - | - | - | - | - | - | -
COc1cccc(-c2cc3nc(-c4ccccc4)cc(N4CCC5(CC4)OCCO5)n3n2)c1 | 25 | 0 | 137 | 0 | 125 | 0 | 0 | 0 | 0
Cc1cccnc1NC(=O)C(C)N1C(=O)c2ccccc2C1=O (centres undefined) | 0 | 0 | 0 | 0 | 131 | 0 | 0 | 0 | 0
Cc1ccc2c(c1C)NC(C(=O)O)C1CC=CC21 (centres undefined) | 36.0 | 0 | 39.0 | 0 | 0 | 0 | 0 | 0 | 0
COc1ccc(-n2nc(C(=O)NCC(=O)N3CC(C)CC(C)C3)c3ccccc3c2=O)cc1 (centres undefined) | 0 | 0 | 0 | 0 | 0 | 0 | - | - | -
C#CCn1c(=O)cc(C)c2ccccc21 | 0 | 0 | 0 | 0 | 0 | 0 | - | - | -
CCc1ccc(-c2nc(CN3CCC(C(=O)N4CCN(c5ccccc5)CC4)CC3)c(C)o2)cc1 | 0 | 0 | 152 | 0 | 0 | 0 | 0 | 0 | 0
Cc1ccc(N2C(=O)c3ccccc3NC2(C(=O)O)c2ccccc2)cc1Cl (centres undefined) | 0 | 0 | 0 | 0 | 0 | 0 | - | - | -

Screening data as filed in PubChem BioAssay.
